Calls of active or inactive are those of the source.
How the values were obtained:
[1] = test system: Wnt5a (protein binding on small-molecule microarray); experiment: Wnt5a binders on small-molecule microarray, primary screen, biophysical, 635/667 nm fluorescence (AID 1142); conditions: 635 nm fluorescence, higher = more signal;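 note: fluorescence read at 667 nm with signal to noise per printed feature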
[2] = cell viability in Huh7 cells, primary screen, cytotoxicity control for HCV replication inhibitor project, CellTiter-Glo luminescence, basal, 48 h (AID 1143); conditions: Huh7 HCV replicon, higher = more signal, called active from +8 up or from −8 down;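 note: Huh7 hepatoma cells carrying a hepatitis C replication reporter with no stimulus; test concentration not given here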
[3] = CREB reporter modulators without forskolin, primary screen, cell-based, PC12, CRE-LacZ reporter, unstimulated (AID 1145); conditions: no forskolin, luminescence, 4.5 h, higher = more signal, called active from +8 up or from −8 down
[4] = CREB reporter modulators under forskolin, primary screen, cell-based, PC12, CRE-LacZ reporter, forskolin-stimulated (AID 1146); conditions: luminescence, 4.5 h, higher = more signal, called active from +8 up or from −8 down;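 note: PC12 cells with 6xCRE LacZ reporter stimulated by forskolin 10 µM; beta-galactosidase reporter signal reflecting CREB driven transcription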
[5] = molecular target: Streptavidin (Streptomyces avidinii) (UniProt P22629); experiment: streptavidin binders on small-molecule microarray, primary screen, artefact control for SMM compound annotation, biophysical, 635/667 nm fluorescence (AID 1147); conditions: streptavidin binding, higher = more signal;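 note: signal reflects streptavidin binding to arrayed compounds as a control protein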
[6] = small-molecule binders of probe aInhba, primary screen, biochemical, small-molecule microarray, 635/667 nm fluorescence (AID 1148); conditions: higher = more signal;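 note: score merges 667nm spot fluorescence with signal-to-noise for antibody binding to printed compounds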
Torsin-1A (Homo sapiens) [7] = molecular target: Torsin-1A (Homo sapiens) (UniProt O14656); experiment: torsin A binders from cell lysate, primary screen, small-molecule microarray, wild-type, 635/667 nm (AID 1149); conditions: COS7 hTOR1A-WT lysate, 635 nm fluorescence, higher = more signal
Torsin-1A (Homo sapiens) [8] = molecular target: Torsin-1A (Homo sapiens) (UniProt O14656); experiment: small-molecule binders of mutant TOR1A in lysate, primary screen, cell lysate, small-molecule microarray, COS7 lysate, 635/667 nm fluorescence (AID 1150); conditions: COS7 hTOR1A mutant lysate, 635 nm fluorescence, higher = more signal;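 note: score pools 667 nm emission and signal to noise measuring lysate protein binding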
[9] = test system: Sonic hedgehog protein (Shh); experiment: small-molecule binders of Shh protein, primary screen, biochemical, small-molecule microarray, 635/667 nm fluorescence (AID 1151); conditions: small-molecule microarray binding, 635 nm fluorescence; higher = more signal;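 note: Shh protein binding to compounds spotted on small-molecule microarray slides; score combines spot fluorescence intensity with signal-to-noise across triplicate slides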
[10] = E. coli DRC41 culture turbidity changes, primary screen, E. coli filamentation inducer project, strain DRC41, OD650, 48 h (AID 1152);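 note: E. coli MC1000 strain DRC41 lacking acrAB efflux pump and sulA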; conditions: E. coli DRC41 (acrAB sulA), higher = more signal, called active from +8 up or from −8 down
[11] = small-molecule binders of probe aLefty1, primary screen, biochemical, small-molecule microarray, 635/667 nm fluorescence (AID 1153); conditions: higher = more signal;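 note: score merges spot fluorescence with signal-to-noise ratio from the scanned slide images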
[12] = PSAC antagonists in infected red cells, primary screen, cell-based, P. falciparum Indochina, OD700, 1 h (AID 1154); conditions: P. falciparum Indochina infected RBC osmotic lysis, higher = more signal, called active from +8 up or from −8 down
[13] = PSAC antagonists in infected red cells, primary screen, cell-based, P. falciparum Indochina, OD700, 2 h (AID 1155);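 note: lysis reports solute entry through the parasite surface anion channel PSAC; channel blockers reduce lysis of infected cells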; conditions: P. falciparum Indochina infected erythrocytes, osmotic lysis OD700; higher = more signal, called active from +8 up or from −8 down
[14] = osmotic lysis modulators in infected erythrocytes, primary screen, PSAC antagonist project, cell-based, P. falciparum Indochina, OD700, 3 h (AID 1156); conditions: higher = more signal, called active from +8 up or from −8 down
[15] = PSAC antagonists in infected red cells, primary screen, cell-based, P. falciparum Indochina, OD700, 18 h (AID 1157); conditions: P. falciparum Indochina infected erythrocytes, osmotic lysis OD700, 18 h; higher = more signal, called active from +8 up or from −8 down
[16] = modulators of S6 phosphorylation in cells, primary screen, cell-based, A549, cytoblot, luminescence, serum-stimulated (AID 1158); conditions: A549 phospho-S6 cytoblot, 5 h, higher = more signal;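 note: serum-stimulated A549 lung adenocarcinoma cells; signal is phosphorylated S6 detected by cytoblot immunostaining with HRP secondary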
[17] = molecular target: NADPH oxidase 2 (Homo sapiens) (UniProt P04839); experiment: NOX2-dependent H2O2 signal modulators, primary screen, NOX inhibitor project, cell-based, HEK293-NOX2, PMA-stimulated, Amplex Red fluorescence (AID 1159); conditions: 45 min, higher = more signal, called active from +8 up or from −8 down; note: test concentration not given here
[18] = molecular target: NADPH oxidase 4 (Homo sapiens) (UniProt Q9NPH5); experiment: NOX4-dependent H2O2 signal modulators, primary screen, NOX inhibitor project, cell-based, HEK293-NOX4, tetracycline-induced, Amplex Red fluorescence (AID 1160); conditions: 45 min, higher = more signal, called active from +8 up or from −8 down
[19] = molecular target: NADPH oxidase 5 (Homo sapiens) (UniProt Q96PH1); experiment: NOX5-dependent H2O2 signal modulators, primary screen, NOX inhibitor project, cell-based, HEK293-NOX5, Amplex Red fluorescence (AID 1161); conditions: HEK293-NOX5, ionomycin, 45 min, higher = more signal
[20] = A549 cell viability effects, profiling panel, calcein-AM fluorescence, 48 h, basal (AID 1162); conditions: higher = more signal; note: test concentration not given here

Torsin-1A (Homo sapiens), sequence (O14656 whole entry, looked up): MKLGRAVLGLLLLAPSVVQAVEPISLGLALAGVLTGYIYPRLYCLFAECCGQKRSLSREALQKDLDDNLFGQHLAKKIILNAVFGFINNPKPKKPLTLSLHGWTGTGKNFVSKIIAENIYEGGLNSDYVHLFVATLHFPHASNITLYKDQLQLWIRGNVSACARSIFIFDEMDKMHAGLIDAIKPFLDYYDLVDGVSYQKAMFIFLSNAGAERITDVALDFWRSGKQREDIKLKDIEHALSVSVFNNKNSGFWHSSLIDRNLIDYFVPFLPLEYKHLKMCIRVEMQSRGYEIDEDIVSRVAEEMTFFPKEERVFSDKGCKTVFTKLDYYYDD
NADPH oxidase 5 (Homo sapiens), sequence (Q96PH1 whole entry, looked up): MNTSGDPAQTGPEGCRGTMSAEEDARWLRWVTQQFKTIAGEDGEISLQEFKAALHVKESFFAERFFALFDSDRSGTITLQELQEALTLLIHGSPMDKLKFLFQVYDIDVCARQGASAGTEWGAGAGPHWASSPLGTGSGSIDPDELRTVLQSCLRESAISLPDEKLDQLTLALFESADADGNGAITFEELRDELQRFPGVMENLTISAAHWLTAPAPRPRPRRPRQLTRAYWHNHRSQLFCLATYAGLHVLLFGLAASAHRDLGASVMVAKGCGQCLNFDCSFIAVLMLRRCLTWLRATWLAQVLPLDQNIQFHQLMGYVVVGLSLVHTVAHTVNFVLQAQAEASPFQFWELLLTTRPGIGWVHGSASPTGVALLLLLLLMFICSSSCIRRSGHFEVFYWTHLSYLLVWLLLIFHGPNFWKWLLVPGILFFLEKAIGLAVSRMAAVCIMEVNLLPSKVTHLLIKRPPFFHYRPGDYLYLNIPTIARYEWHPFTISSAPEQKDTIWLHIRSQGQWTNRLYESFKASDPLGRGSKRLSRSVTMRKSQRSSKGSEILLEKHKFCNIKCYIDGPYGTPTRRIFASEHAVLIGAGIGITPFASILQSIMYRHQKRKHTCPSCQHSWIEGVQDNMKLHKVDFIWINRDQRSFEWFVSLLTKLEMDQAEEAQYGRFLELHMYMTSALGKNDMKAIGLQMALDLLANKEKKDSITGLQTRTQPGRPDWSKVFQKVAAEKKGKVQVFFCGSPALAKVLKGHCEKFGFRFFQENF
NADPH oxidase 4 (Homo sapiens), sequence (Q9NPH5 whole entry, looked up): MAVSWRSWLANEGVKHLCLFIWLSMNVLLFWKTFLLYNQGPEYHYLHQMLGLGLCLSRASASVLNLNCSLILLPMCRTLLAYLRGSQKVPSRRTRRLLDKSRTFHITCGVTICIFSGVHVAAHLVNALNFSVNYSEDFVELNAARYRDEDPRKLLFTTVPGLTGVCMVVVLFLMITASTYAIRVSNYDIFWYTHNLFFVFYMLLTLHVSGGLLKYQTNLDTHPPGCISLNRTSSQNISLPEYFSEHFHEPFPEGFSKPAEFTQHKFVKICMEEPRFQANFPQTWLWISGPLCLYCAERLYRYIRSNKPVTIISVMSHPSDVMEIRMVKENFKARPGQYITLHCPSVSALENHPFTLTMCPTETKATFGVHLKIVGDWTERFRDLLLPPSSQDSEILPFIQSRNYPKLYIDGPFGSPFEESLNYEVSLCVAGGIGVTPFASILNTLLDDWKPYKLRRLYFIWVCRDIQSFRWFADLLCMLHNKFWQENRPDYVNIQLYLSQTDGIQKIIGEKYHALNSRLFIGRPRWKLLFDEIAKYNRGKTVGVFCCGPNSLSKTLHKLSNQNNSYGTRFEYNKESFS
NADPH oxidase 2 (Homo sapiens), sequence (P04839 whole entry, looked up): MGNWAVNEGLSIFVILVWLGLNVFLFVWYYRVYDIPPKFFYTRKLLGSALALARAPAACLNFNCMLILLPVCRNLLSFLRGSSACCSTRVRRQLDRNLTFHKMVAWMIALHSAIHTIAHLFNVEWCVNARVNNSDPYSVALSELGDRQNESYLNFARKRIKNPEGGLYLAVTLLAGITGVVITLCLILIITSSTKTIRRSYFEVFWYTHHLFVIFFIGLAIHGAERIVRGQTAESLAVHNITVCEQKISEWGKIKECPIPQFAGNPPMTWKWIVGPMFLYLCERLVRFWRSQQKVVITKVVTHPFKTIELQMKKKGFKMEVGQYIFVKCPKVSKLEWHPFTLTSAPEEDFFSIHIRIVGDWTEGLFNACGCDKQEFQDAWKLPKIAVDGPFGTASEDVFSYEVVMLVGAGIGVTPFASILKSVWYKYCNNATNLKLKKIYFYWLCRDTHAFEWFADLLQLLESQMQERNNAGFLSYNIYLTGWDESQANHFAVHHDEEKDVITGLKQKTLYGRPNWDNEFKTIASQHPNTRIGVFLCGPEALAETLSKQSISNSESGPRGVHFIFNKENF
Streptavidin (Streptomyces avidinii), sequence (P22629 whole entry, looked up): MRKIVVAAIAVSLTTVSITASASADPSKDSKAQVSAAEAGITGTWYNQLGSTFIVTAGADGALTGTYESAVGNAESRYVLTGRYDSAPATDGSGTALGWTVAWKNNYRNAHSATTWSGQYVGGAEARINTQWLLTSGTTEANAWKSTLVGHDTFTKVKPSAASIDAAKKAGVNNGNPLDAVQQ

SMILES | composite z-score [1] | z-score [2] | z-score [3] | z-score [4] | composite z-score [5] | composite z-score [6] | composite z-score (Torsin-1A (Homo sapiens) [7]) | composite z-score (Torsin-1A (Homo sapiens) [8]) | composite z-score [9] | z-score [10] | composite z-score [11] | z-score [12] | z-score [13] | z-score [14] | z-score [15] | z-score [16] | z-score [17] | z-score [18] | z-score [19] | z-score [20]
COC(=O)[C@@]1(CCC(=O)OC(C)(C)C)COC(c2ccc(OCCCO)cc2)=N1 | -0.328 | -0.243 (inactive) | 0.694 (inactive) | -1.14 (inactive) | -1.44 | -0.109 | -1.3 | -0.742 | -1.03 | 1.06 (inactive) | 0.0721 | 21 (active) | 3.26 (inactive) | 0.0081 (inactive) | 0.613 (inactive) | 0.21 | -0.0972 (inactive) | 0.562 (inactive) | -2.25 | 0.196
C[N+](C)(C)CCCC[C@@H]1NC(=O)[C@H]2C[C@@H](C(=O)NCCCCCN)[C@@H](c3cccc(OCCO)c3)N2C1=O | 0.165 | -1.18 (inactive) | 0.0124 (inactive) | -1 (inactive) | 1.04 | 0.147 | 0.918 | 1.7 | -0.197 | 2.36 (inactive) | 0.857 | 1.76 (inactive) | 0.858 (inactive) | -1.26 (inactive) | 0.57 (inactive) | -0.0325 | 1.03 (inactive) | -0.833 (inactive) | 2.24 | -0.013
O=C(NC1CC1)[C@@H]1c2ccccc2C(=O)N(Cc2ccccc2C(F)(F)F)[C@H]1c1ccc(CO)cc1 | 0.312 | -0.568 (inactive) | -0.0512 (inactive) | -1.37 (inactive) | -0.47 | 0.0439 | 0.504 | 0.723 | 0.732 | 1.48 (inactive) | 0.106 | 2.17 (inactive) | 0.721 (inactive) | -0.335 (inactive) | 0.106 (inactive) | 0.152 | 0.583 (inactive) | 0.647 (inactive) | 1.26 | 1.88
C=CCNC(=O)[C@H]1[C@@H]2C(=O)O[C@@H](c3ccccc3)[C@@H](c3ccccc3)N2[C@@H](c2ccc(OCCO)cc2)[C@]12C(=O)Nc1ccc(C#CCCO)cc12 | -0.09 | -2.34 (inactive) | 0.0384 (inactive) | 0.8 (inactive) | -0.0494 | -0.0639 | 0.234 | 0.21 | 1.06 | 2.32 (inactive) | 0.0793 | 4.5 (inactive) | -0.407 (inactive) | -0.144 (inactive) | -2.03 (inactive) | 2.16 | 2.4 (inactive) | 1.18 (inactive) | 0.572 | 0.109
CC1CC/C=C\[C@H]2OC34C=CCN(C(C)C)C(=O)[C@H]3N(C(CO)C(C)C)C(=O)[C@@H]4C2C(=O)O1 (stereo not given in full) | -0.0784 | 0.114 (inactive) | -0.346 (inactive) | -0.791 (inactive) | -1.28 | -0.133 | -0.87 | -0.22 | -0.137 | 2.16 (inactive) | -0.225 | 1.3 (inactive) | -0.74 (inactive) | 0.604 (inactive) | -0.531 (inactive) | 0.0551 | 1.49 (inactive) | 0.743 (inactive) | 1.79 | 1.06
CN1C=C(C(=O)OCCS(C)(=O)=O)C(C(=O)OCCS(C)(=O)=O)=CC(CCCO)=CC1c1cccs1 (stereo not given) | 0.131 | -0.894 (inactive) | 5.95 (inactive) | -1.56 (inactive) | -0.0015 | -0.299 | 0.408 | 0.0286 | 1.05 | 0.302 (inactive) | -0.0011 | 1.91 (inactive) | -1.53 (inactive) | -0.727 (inactive) | -1.71 (inactive) | -0.496 | 0.92 (inactive) | 0.858 (inactive) | 0.0246 | 2.6
C[N+](C)(C)CCCC[C@@H]1NC(=O)[C@@H]2C[C@H](C(=O)NCCCCCNC(=O)CS)[C@H](c3ccc(O)cc3)N2C1=O | 0.684 | -0.244 (inactive) | -0.398 (inactive) | -0.757 (inactive) | -0.101 | -0.128 | 0.348 | 0.305 | 1.42 | 1.18 (inactive) | -0.0536 | 0.453 (inactive) | -1.65 (inactive) | -4.23 (inactive) | -2.4 (inactive) | 1.4 | 0.621 (inactive) | 0.774 (inactive) | 2.12 | -0.215
COc1ccc(C#Cc2ccc3c(c2)[C@]2(C(=O)N3)[C@H](c3ccc(O)cc3)N3[C@H](c4ccccc4)[C@H](c4ccccc4)OC(=O)[C@H]3[C@@H]2C(N)=O)cc1 | 0.295 | -5.1 (inactive) | 0.209 (inactive) | -0.532 (inactive) | -0.881 | -0.153 | 0.255 | -0.0088 | -0.301 | 1.63 (inactive) | -0.147 | 2.89 (inactive) | 1.58 (inactive) | 0.672 (inactive) | 1.23 (inactive) | 0.76 | 1.76 (inactive) | -1.43 (inactive) | 0.618 | -1.55

Source: PubChem BioAssay
